Laboratory results from PubChem BioAssay AID2314 (National Center for Advancing Translational Sciences (NCATS), 2010).
Hit rate of the full screen: of about 300,000 compounds, about 37,000 (12%) were called active. The list comes from a sample in which actives are over-represented; it also holds similar structures and randomly drawn compounds. Values without a mark were called inactive. Cut-off read from the data, not from the text of the source: active = max response mostly above about 13% (no sharp cut-off); inactive = mostly below about 14%.

Assay: Cycloheximide Counterscreen for Small Molecule Inhibitors of Shiga Toxin; note: read at 38.3 µM for the half of the compounds with a filed dose; 0% is about no effect
Settings: cell reporter, cycloheximide protein synthesis inhibition counterscreen; stronger effect = higher value

Structure (SMILES)	max response
O=S1(=O)CCN(Cc2ccccc2Cl)CC1	-2.05%
COc1ccc(CCNC(=O)/C(C#N)=C2\N=C(NC(=O)c3cccs3)c3ccccc32)cc1	-2.25%
CC(NC(=O)c1ccc(N2CCNCC2)c([N+](=O)[O-])c1)C12CC3CC(CC(C3)C1)C2 (stereo not given)	-1.62%
C=CCC1CCC(=O)N2CCCC12 (stereo not given)	-5.3%
Cc1ccnc(NC(=O)C2CCN(S(=O)(=O)c3c(C)c(C)cc(C)c3C)CC2)c1	13.3% (active)
Cc1ccoc1C(=O)Nc1cccc(Oc2ccccc2)c1	62.1% (active)
CC(CN1CCOCC1)OC(=O)c1ccc(Cl)cc1Cl (stereo not given)	20.3%
O=C(Cc1ccccc1)Nc1c(Cl)ccc2nsnc12	-0.56%
CCc1cccc(C)c1NS(=O)(=O)c1cc(Br)cnc1N	-7.68%
COc1ccc(O)c(/C=N/N=C/c2cccc([N+](=O)[O-])c2)c1	-1.21%
O=S(=O)(c1ccc2c(c1)OCCCO2)N1CCN(S(=O)(=O)c2c(F)cccc2F)CC1	3.98%
Cn1cnc(S(=O)(=O)Nc2ccc3c(c2)OCCO3)c1	-2.48%
COCCCn1c(Cc2csc(Nc3cccc(Cl)c3)n2)nnc1SCC(=O)OC1CCCCC1	1.16%
Cc1ccc(C)c(S(=O)(=O)Nc2cccc(-n3cnnn3)c2)c1	-4.16%
COCCNc1ccc(-c2n[nH]c(=O)c3ccccc23)cc1[N+](=O)[O-]	-0.883%
Cc1nonc1NC(=O)c1oc2ccccc2c1C	35.8% (active)
COC(=O)C1(C)NC(c2ccc(F)cc2)C2C(=O)N(c3ccccc3)C(=O)C21 (stereo not given)	-1.89%
COc1cccc(-c2nc(CS(=O)(=O)CC(=O)NCCc3ccc(OC)c(OC)c3)c(C)o2)c1	16%
O=C(NCc1ccccc1Cl)c1ccc2c(=O)n(CC3CCCO3)c(=S)[nH]c2c1 (stereo not given)	-1.12%
CN(C)Cc1c(C(=O)N/N=C/c2ccccc2OCc2ccc(F)cc2)nnn1-c1nonc1N	-5.05%
COCCCNS(=O)(=O)c1cccc(S(=O)(=O)c2cccc(S(=O)(=O)NCCCOC)c2)c1	-2.51%
CSc1ncccc1C(=O)NC1CCCCCC1	19.5%
Cn1c(Nc2cccc(Cl)c2)nc2ccccc21	33.5% (active)
O=S(=O)(N/N=C\c1cccn1-c1ccccc1)c1ccc2ccccc2c1	-3.05%

Structure (SMILES)	max response
O=C(Nc1ccccc1N1CCN(c2ccccc2)CC1)c1cccc(F)c1	-4.37%
COc1cccc(CN2CCN(Cc3ccc4cccc(F)c4n3)CC2CCO)c1 (stereo not given)	-3.47%
CC(C)CCN(C(=O)c1csnn1)C(C(=O)NC1CCCC1)c1ccccc1 (stereo not given)	-2.45%
CCc1n[nH]c(=S)n1/N=C/c1c[nH]c2ccc(Br)cc12	-1.29%
Cc1ccc(Cn2ccc(NC(=O)c3cc(C(C)C)on3)n2)cc1	48% (active)
Cc1ccc(S(=O)(=O)N2CCN(CC(=O)N/N=C/c3ccc(Br)s3)CC2)cc1	-1.09%
Cc1ccc(-c2nc3ccccc3[nH]2)cc1NC(=O)c1sc2ccccc2c1Cl	-0.874%
COc1ccc(CNC(=O)C2CCN(C(=O)c3ccccc3)CC2)cc1	1.61%
O=C(O)CCC(=O)Nc1ccc(N2CCOCC2)cc1	-3.84%
COCCNC(=O)/C(C#N)=C/c1nc(N(C)C)n(-c2ccc(F)cc2)c1Cl	6.45%
O=C(CSC(=S)N1CCOCC1)c1cc(Br)cc(Br)c1O	-5.21%
O=C(NC1CC1)c1ccc(-c2ccccc2)cc1	42.7% (active)
O=C(CCC(=O)Nc1ccccc1)N/N=C/c1ccccc1F	25.1% (active)
CC(NC(=O)Nc1cccc([N+](=O)[O-])c1)c1ccc2c(c1)OCO2 (stereo not given)	-0.734%
CN1CCN(Cc2c(C(=O)N3CCc4ccccc4C3)nc3ccc(Cl)cn23)CC1	-1.69%
COc1ccccc1NC(=O)CSc1nnc(CNC(=O)c2ccccc2F)o1	1.71%
O=C(O)C1CC=CC2CCN(C3CCCCC3)C(=O)C21 (stereo not given)	-7.95%
CCOc1ccccc1C1CC(c2cccc(NS(C)(=O)=O)c2)=NN1C(=O)c1ccccc1 (stereo not given)	-1.46%
COc1ccc(N=Nc2ccc(O)c(P(=O)(c3ccccc3)c3ccccc3)c2)cc1	-8.38%
Cc1nn(-c2ccc([N+](=O)[O-])cc2)c(N)c1-c1ccccc1	38.2% (active)
CCOc1ccc2nc(NC(=O)c3cc([N+](=O)[O-])ccc3N3CCOCC3)sc2c1	11.9%
CCOC(=O)c1cc2c(=O)[nH]c(C(Cl)(Cl)Cl)nc2o1	7.51%
CC(C)CC[n+]1ccn(C2=C([O-])c3ccccc3C(=O)/C2=N\S(=O)(=O)c2ccccc2)c1	-1.98%
COc1cc(CN(C)Cc2nc3cc(C(F)(F)F)ccc3c(=O)[nH]2)ccc1OC(F)F	1.37%

Structure (SMILES)	max response
Cc1ccc(/C=N/NC(=O)c2cc3ccccc3cc2O)o1	19.4% (active)
O=C1CCCC(O)=C1N=Nc1ccc(S(=O)(=O)N2CCOCC2)cc1	16%
CS(=O)(=O)N(CC(=O)Nc1ccc(F)cc1F)c1cccc([N+](=O)[O-])c1	1.91%
COc1cccc(NC(=O)CN(C)CC(=O)Nc2ccc3c(c2)CCC3)c1	4.53%
C=CCn1c(=O)c(C(=O)NCc2ccc3c(c2)OCO3)c(O)c2ccccc21	-4.21%
CCOc1ccc2c(c1)c(=O)c(S(=O)(=O)c1ccc(C)cc1)cn2CC	-0.573%
CCN(CC)C(=O)CSc1nnc(-c2cccc(OC)c2)o1	41% (active)
O=C(Cn1ccc2cc(S(=O)(=O)N3CCCC3)ccc21)NCc1ccccc1	12.1%
O=C(/C=C/c1ccc([N+](=O)[O-])o1)NNC(=O)c1ccc(F)cc1	71.2% (active)
Cc1cc(C)c[n+](-c2nc3ccccc3nc2[N-]S(=O)(=O)c2cccs2)c1	-0.756%
Cc1nc2cc(-c3ccc(F)cc3)nn2c(N2CCOCC2)c1C	16.4%
CCCNC(=O)N1CCC(c2ccc3c(c2)OCO3)CC1	-1.8%
CCC(=O)Nc1ccc(C(=O)Nc2cccc(OC)c2)cc1	37.4% (active)
O=C(NC1CCCCC1)c1cc(C2CC2)on1	40.8% (active)
Cc1cccc(-n2ncc(Cl)c(Cl)c2=O)c1	-10%
COC(=O)c1ccc(CSc2nnc(N)s2)o1	12.5% (active)
O=C1CSc2ccc(S(=O)(=O)NCc3ccccc3)cc2N1	7.11%
Cc1ccccc1C(=O)N1CCC(C(=O)Nc2ccc(S(=O)(=O)N(C)C(C)C)cc2)CC1	4.98%
CCCc1nn2c(=O)cc(CSCC(=O)Nc3cccc(C)c3)nc2s1	-2.96%
Cc1ccc(S(=O)(=O)Oc2ccc(/C=N/NC(=O)c3ccncc3)cc2)cc1	6.52%
O=S(=O)(Nc1cccc(-n2cnnn2)c1)c1cnc(Cl)c(Cl)c1	4.36%
Cc1ccc(-n2c(C)cc(C(=O)CN3C(=O)C(=O)N(C4CCCC4)C3=O)c2C)cc1	-1.52%
CCC(C)(C)n1nnnc1C(c1ccc(OC)c(OC)c1)N1CCN(C(=O)c2ccco2)CC1 (stereo not given)	-2.11%
COc1ccc(-n2cc(CN(C)Cc3n[nH]c(=O)[nH]3)c(-c3cccc(F)c3)n2)cc1	4.9%

Structure (SMILES)	max response
O=C(NNC(=O)c1cccnc1)Nc1ccccc1	4.83%
CC(C)COC(=O)c1ccc(NC(=O)C2C3C=CC(C3)C2C(=O)O)cc1 (stereo not given)	29% (active)
Cn1c(CCCOc2ccc(Cl)cc2Cl)n[nH]c1=S	16.1% (active)
COc1cccc(NC(=O)CC(c2ccc(OC(C)C)cc2)c2ccccc2OC)c1 (stereo not given)	2.51%
COc1ccc(Nc2nc(Cl)nc(NCc3ccco3)n2)cc1	5.68%
CCN(CC)CCN1C(=O)C2C(C(=O)Nc3ccc(Br)cc3)C3C=CC2(O3)C1C(=O)NC1CCCCC1 (stereo not given)	-5.6%
COCCNc1ncnc2c1nc1n2CCCC1	-3.81%
O=C(/C=C/c1ccco1)Nc1cccc(-c2nc3ccccc3[nH]2)c1	51.8% (active)
COc1ccc2nc(C)cc(Nc3cccc(C(=O)O)c3)c2c1	-4.02%
O=C(C(Cc1ccccc1)n1cccc1)N1CCN(C2CCCCC2)CC1 (stereo not given)	-4.26%
CCCCOC(=O)Nc1nnc(CC(=O)NCc2ccccc2)s1	-2.89%
CC(C)(O)C#Cc1ccc(CN2CCC(CO)(CCc3ccccc3)CC2)cc1	-2.91%
CC(=O)Nc1cccc(/C(C)=N/NC(=O)c2c(-c3ccccc3Cl)noc2C)c1	0.404%
CCN(CC)S(=O)(=O)c1ccc(N(C)CCc2ccc(OC)c(OC)c2)nc1	-1.93%
C=CCN(N=Nc1cccc([N+](=O)[O-])c1)c1cccc([N+](=O)[O-])c1	-2.01%
Cc1ccccc1CC1(CO)CCCN(C(=O)c2cc(-c3ccccc3)no2)C1 (stereo not given)	13.4%
COc1cccc(C2c3[nH]c4ccccc4c3CCN2Cc2cccc(C)n2)c1 (stereo not given)	-0.212%
Cc1ccc2nc(-c3ccc(Br)cc3)cn2c1	17.6% (active)
O=C(Nc1ccccc1N1CCOCC1)c1csc2c1CCCC2	8.7%
FC(F)(F)c1cccc(N/N=C/c2ccccc2)c1	41.1% (active)
COc1cccc(NC(=O)N2C3CCCC2CC(NC(C)=O)C3)c1 (stereo not given)	-3.34%
COc1cc(OC)c(C(=O)Nc2ccccc2-c2ccccc2)cc1OC	-1.49%
C=CCSc1nc2ccccc2[nH]1	12.4%
